Source: PubChem BioAssay (National Center for Advancing Translational Sciences (NCATS))
Only some compounds are listed: those with a hit (about 18% of all), similar ones and a draw of the others.
PLK1 PBD inh: PLK1 (human) polo-box domain binding inhibition; Potency, µM, inactives show max response, negative = inhibition, most hits filed as inhibitors; 360,000 tested, 2.8% active; P53350; Plk1 PBD binding of FITC phosphopeptide, fluorescence polarization; also: series mostly up to about 57 µM; nearly all actives have a fitted effect of over 65% in size
GCN5L2 inh: blocks human GCN5L2 histone acetyltransferase; 390,000 tested, 0.21% active; GCN5L2 HAT assay, ThioGlo1 CoA-SH fluorescence; Potency, µM (doses to about 58.9 µM), inactives show at the top dose activity change, negative = inhibition, usual class: inhibitors; Q92830
Target sequence (Q92830 whole entry, looked up): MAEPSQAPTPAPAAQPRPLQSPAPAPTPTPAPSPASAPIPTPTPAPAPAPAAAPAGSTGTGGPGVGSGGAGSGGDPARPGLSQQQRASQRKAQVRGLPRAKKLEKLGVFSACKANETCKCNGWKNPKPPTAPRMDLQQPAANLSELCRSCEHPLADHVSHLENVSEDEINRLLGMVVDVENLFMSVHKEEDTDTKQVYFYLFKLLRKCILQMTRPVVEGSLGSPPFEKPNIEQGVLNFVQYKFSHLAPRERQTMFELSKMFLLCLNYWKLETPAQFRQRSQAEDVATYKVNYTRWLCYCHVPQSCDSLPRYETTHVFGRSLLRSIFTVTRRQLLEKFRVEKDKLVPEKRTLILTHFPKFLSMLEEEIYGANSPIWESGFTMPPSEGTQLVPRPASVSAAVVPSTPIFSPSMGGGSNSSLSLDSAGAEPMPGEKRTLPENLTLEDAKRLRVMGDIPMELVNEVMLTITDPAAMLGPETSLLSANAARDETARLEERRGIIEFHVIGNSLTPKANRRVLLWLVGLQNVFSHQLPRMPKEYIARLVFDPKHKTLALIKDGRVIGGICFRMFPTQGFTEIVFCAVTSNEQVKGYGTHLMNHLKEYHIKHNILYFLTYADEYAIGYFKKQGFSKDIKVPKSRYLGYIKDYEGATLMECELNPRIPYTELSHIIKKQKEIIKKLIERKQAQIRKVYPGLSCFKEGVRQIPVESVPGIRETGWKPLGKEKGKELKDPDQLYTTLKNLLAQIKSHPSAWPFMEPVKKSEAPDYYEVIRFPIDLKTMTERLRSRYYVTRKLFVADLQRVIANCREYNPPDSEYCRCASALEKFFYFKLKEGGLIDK
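Fluorescence readout, Ex340nm/Em540nm: ThioGlo1 (50uM final) reacts with free CoA thiol released as 20nM GCN5L2 acetylates H3(1-25) peptide (75uM) using acetyl-CoA (70uM). Compound and enzyme sat 15 min beforehand; 20 min room-temperature reaction.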
TDP1 block: TDP1 (human) enzyme inhibition. 350,000 tested, 0.28% active. AID 485290. Q9NUW8. recombinant TDP1, AlphaScreen DNA substrate cleavage. Potency, µM (doses to about 130 µM), for the others: at the highest dose activity change, negative = inhibition, actives largely listed as inhibitors; also: nearly all actives have a fitted effect of over 40% in size
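Tdp1 1 nM final; 15 min RT w/ cpd; substrate 15 nM, 5 min; beads 10 ug/ml, 10 min; AlphaScreen read. Neg ctrl: no enzyme.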
DT40 TDP1 no CPT: qHTS for Inhibitors of human tyrosyl-DNA phosphodiesterase 1 (TDP1): qHTS in cells in absence of CPT; DT40 Tdp1-/- hTDP1 cells, no CPT, ATP luminescence, 48 h; 420,000 tested, 15% active; Potency, µM (doses to about 46.2 µM), inactives show top-dose activity change, negative = growth inhibition, actives largely listed as inhibitors; also: nearly all actives have a fitted effect of over 55% in size
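Stably hTDP1-transfected Tdp1-null chicken DT40 cells were treated with library compounds minus camptothecin and grown for at least 48 hr at 37 °C, after which cellular ATP was quantified by luminescence.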
VDR inh: vitamin D3 receptor (human) inhibition; VDR-SRC2-3 peptide fluorescence polarization, 2 h; 400,000 tested, 0.93% active; P11473; Potency, µM, inactives show max response, negative = inhibition, most hits filed as inhibitors
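Compounds are added to VDR with labelled SRC2-3 coactivator peptide and held 2 h at room temperature. Inhibition of the VDR–peptide interaction is then read as a change in fluorescence polarization.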
DT40 TDP1 CPT: DT40-hTDP1 cell growth loss with CPT; chicken DT40 Tdp1-/-;hTDP1 cells + 20 nM CPT, ATP luminescence, 48 h; Potency, µM (titrated, usually from 46.2 µM), without a hit: at the highest dose activity change, negative = growth inhibition, hits mostly inhibitors; 420,000 tested, 12% active; AID 686979; also: nearly all actives have a fitted effect of over 55% in size
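Chicken DT40 Tdp1-/- cells stably complemented with human TDP1 were seeded at 400 cells/well in medium containing 20 nM camptothecin, exposed to pin-transferred compounds, and grown at 37 °C for at least 48 hr. Viability was read as ATP luminescence.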
An asterisk follows results filed as active; ? = inconclusive; . = no result shown; [ ] = dose if it differs, or a comment. Calls follow the shape of the dose curve; as a rule, active = well fitted curve in the direction sought with a large enough effect; inconclusive = small, poorly fitted or top-dose-only effect, or another doubt; inactive = no such curve, though single readings can be large; an effect the other way counts as inactive or inconclusive. % is scaled to controls: 0 for no effect and ±100 for the full control effect; potency is read from the fitted curve at half-maximal effect.

SMILES	PLK1 PBD inh	GCN5L2 inh	TDP1 block	DT40 TDP1 no CPT	VDR inh	DT40 TDP1 CPT
O=C(CN1C(=O)COc2ccc(S(=O)(=O)Nc3ccccc3)cc21)Nc1cccc(Cl)c1	.	-2%	3%	?	19%	16µM*
CCN(CC)S(=O)(=O)c1ccc(O)c(NC(=O)c2cc(-c3cc(OC)c(OC)c(OC)c3)nc3ccccc23)c1	19µM*	-9%	-1%	21µM*	-23%	?
CC(C)C[C@@H](CNCC(=O)[C@H](CC(C)C)NC(=O)c1[nH]cnc1C(=O)N[C@H](CN)CC(C)C)NC(=O)c1nc[nH]c1C(=O)N[C@@H](Cc1ccccc1)C(=O)O	21µM*	.	.	?	?	?
C=CCN(C(=O)CCC(=O)Nc1cc(C)on1)C(C(=O)NC1CCCC1)c1cccnc1 (stereo unspecified)	-7%	-10%	-2%	-2%	15%	-11%
C(=C\c1ccccc1)/C=N/Nc1nc(N2CCCCC2)nc(N2CCCCC2)n1	0%	-3%	8%	12µM*	11%	12µM*
COc1cc(/C=C2/C(=O)N(c3ccc([N+](=O)[O-])cc3)N=C2N2CCOCC2)ccc1O	11µM*	-15%	4%	?	?	?
Cc1cc(C)cc(NC(=O)C2CCCN(c3nnc(C)c4c(C)n(-c5ccccc5)nc34)C2)c1 (stereo unspecified)	.	-6%	0%	15µM*	7%	23µM*
CCN1CCN(C(=O)C(Cc2ccccc2)NC(=O)c2ccc(Cl)c(S(=O)(=O)N(C)C)c2)CC1 (stereo unspecified)	-11%	-5%	-5%	?	-18%	?
O=C(CSc1nnc(COc2ccc(F)cc2)o1)N1c2ccccc2CCc2ccccc21	-1%	-2%	6%	16µM*	-20%	?
O=C(CC1Nc2cccc3cccc(c23)NC1=O)Nc1ccccc1 (stereo unspecified)	-7%	-3%	8%	26µM*	3%	?
COc1cc2c(cc1[N+](=O)[O-])-c1ccc([N+](=O)[O-])cc1C2=NNC(N)=S	9.5µM*	.	.	7.3µM*	.	?
Cc1cc(NC(=O)Cn2c(=O)n(CCCCC(=O)NC3CCN(Cc4ccccc4)CC3)c(=O)c3ccccc32)n[nH]1	.	-2%	6%	.	.	.
COc1cc(CN2CCC3(CC2)c2ccccc2[C@@H](NC(=O)c2ccccc2OC)[C@@H]3O)ccc1F	.	.	.	18µM*	.	-12%[9.04 µM]
O=C(CSc1ccc2c(c1)OCCO2)NC(=O)Cc1ccccc1	-1%	2%	6%	-24%	9%	-5%
COC(=O)C(N)CCCCN (stereo unspecified)	-7%	.	.	-3%	-14%	17%
C=CCNc1nnc(Cc2ccc(C(C)C)cc2)c(=O)[nH]1	-17%	-6%	50µM*	3.3µM*	1%	7.3µM*
C=CCN1CC(=O)N2C(c3ccccc3)c3[nH]c4ccccc4c3C[C@H]2C1=O (stereo partly specified)	-3%	-9%	.	18µM*	4%	?
CCOC(=O)c1cnc2c(C)c(Cl)ccc2c1Nc1ccc(N2CCOCC2)cc1	.	-15%	.	?	-2%	?
Cc1ccc(-c2ccc(=O)n(Cc3cccc(Br)c3)n2)cc1	0%	-6%	.	-18%	5%	-1%
CN(C)CC(O)Cn1c2ccc(Br)cc2c2cc(Br)ccc21 (stereo unspecified)	.	?	7%	.	?	.
CCOc1ccccc1Nc1cc2n(c(=O)n1)CCc1cc(OC)c(OC)cc1-2	3%	-14%	.	15µM*	-15%	?
CCCN(C(=O)CCSc1ccc(F)cc1)c1c(N)n(Cc2ccccc2)c(=O)[nH]c1=O	-8%	-1%	-3%	-8%	-11%	-2%
Cc1nc(NC(=O)c2c(-c3ccccc3Cl)noc2C)sc1C	8%	?	6%	?	4%	16µM*
O=C(NCc1ccncc1)C1CCCCC1	27µM*	2%	0%	-27%	-26%	?
CCCn1cnc2cc(NC(=O)c3cccs3)ccc21	-11%	-16%	1%	-2%	-15%	-10%
SMILES	PLK1 PBD inh	GCN5L2 inh	TDP1 block	DT40 TDP1 no CPT	VDR inh	DT40 TDP1 CPT
O=C(Cn1cc(C(F)(F)F)ccc1=O)N/N=C/c1cccc(Cl)c1	-4%	-3%	3%	-3%	5%	-12%
CC(=O)NC(C)(c1ccccc1)c1nc(-c2cccc(C(F)(F)F)c2)cs1 (stereo unspecified)	-6%	.	.	15µM*	.	?
Cc1ccc(C(=O)Nc2ccc3nc(SCC(=O)N4CCCc5ccccc54)sc3c2)cc1	.	-7%	1%	7.3µM*	20%	12µM*
CCOC(=O)c1ccc(N2C(=O)c3[nH]nc(-c4ccc(C)cc4)c3C2c2ccc(O)c(OCC)c2)cc1 (stereo unspecified)	.	-5%	7%	23µM*	-24%	18µM*
Cc1noc(C)c1-c1ccc(C(=O)NCCC(F)(F)F)c2occc12	1%	.	.	?	.	15µM*
Clc1c2c(nc3ccccc13)CCC2	-11%	-4%	.	2%	13%	-23%
Nc1nonc1-n1nnc(C(=O)N/N=C/c2ccc(O)cc2)c1COc1ccc(F)cc1	-13%	-7%	.	-5%	-28%	3%
COc1cccc(CN(C)C(=O)c2ccc(S(=O)(=O)Nc3ccccc3F)cc2)c1OC	2%	?	0%	?	-17%	?
CN1CCN(c2ncc3nc(-c4ccccc4)c(=O)n(Cc4cccs4)c3n2)CC1	.	-6%	.	16µM*	-8%	?
Cn1nc(C(F)(F)F)c2cc(C(=O)NC3CC3)sc21	-1%	-3%	-3%	-18%	20%	-4%
COc1ccc(NC(=O)CSCC(=O)N2CCCc3ccccc32)cc1	-8%	-24%	.	-7%	-4%	-5%
COc1ccc2[nH]c3c(=O)n(Cc4ccc(C(=O)N5CCC(C(N)=O)CC5)cc4)c(=S)[nH]c3c2c1	21µM*	-22%	-3%	29µM*	?	?
COc1ccccc1CNC(=O)C1CCN(S(=O)(=O)Cc2ccccc2)CC1	.	-2%	6%	0%	18%	-12%
O=C(Nc1nnc(SCC(=O)N2CCCc3ccccc32)s1)c1ccc2ccccc2c1	-17%	-9%	5%	?	-14%	-27%
CN(C)c1ccc(N=Cc2nc(-c3ccccc3)oc2O)cc1	13µM*	-1%	8%	-1%	-5%	-7%
Nc1nc2c(ncn2C2C[C@H](O)[C@@H](CO)O2)c(=O)[nH]1 (stereo partly specified)	-9%	-2%	.	6.5µM*	-1%	10µM*
